PubChem BioAssay (NCATS)
Results filed as inconclusive are left out. A call without a number means that no potency is given here. Active and inactive are the calls of the source. Unless noted, calls come from the whole dose curve.

How the values were obtained:
[1] = Cell Viability - HepG2 (AID 433); details: qHTS;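 note: potency is the fitted concentration of half-maximal effect; potency for ATP loss meaning cytotoxicity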
Outline: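 Read-out is luciferase-based quantitation of cellular ATP as a measure of viable HepG2 cells after 40 h treatment at 37 °C. Signal decrease is scaled between DMSO-only and 100 uM tamoxifen controls, with AC50 fitted by the Hill equation.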

[2] = Cell Viability - MRC5 (AID 434); details: MRC5 lung fibroblast viability, qHTS;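 note: potency is the fitted concentration of half-maximal effect; potency reflects cytotoxicity seen as loss of intracellular ATP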
Outline: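 MRC5 normal human lung fibroblasts, 1500 cells/well, exposed to compound for 40 hr at 37 C. Cellular ATP was read by CellTiter-Glo luminescence; data normalized to DMSO and 100 uM tamoxifen, with AC50 from Hill fits.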

[3] = Cell Viability - N2a (AID 540; active = well fitted cell-killing curve with a large enough effect; note: nearly all actives have a fitted effect of over 45% in size); details: N2a mouse neuroblastoma cell viability; activity change, negative = cytotoxicity: at 92.2 µM (top of the series)
Outline: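 First, 1500 N2a cells per well incubate 5 hr at 37 °C; next, compounds are added and incubated 40 hr at 37 °C; finally CellTiter-Glo is added and luminescence read after 20 min, with AC50 derived by Hill modeling.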

[4] = MultiTox-Fluor Cytotoxicity Assay - LYMP1-001 - Live Cells (AID 947; active = well fitted cell-killing curve with a large enough effect); details: LYMP1-001 lymphoblastoid cells, live-cell protease fluorescence viability; series mostly up to 92.2 µM
[5] = molecular target: Estrogen receptor (Homo sapiens) (UniProt P03372); assay: qHTS assay for small molecule antagonists of estrogen receptor alpha signaling (AID 588513; active = well fitted curve in the direction sought with a large enough effect in the signal ratio, with a control signal flat, not every such curve was filed as active; the % refers to the signal ratio); details: ER-alpha-UAS-bla HEK293, beta-lactamase ratio, antagonist mode; series mostly up to 76.9 µM
Sequence of Estrogen receptor (Homo sapiens) (P03372 whole entry, looked up): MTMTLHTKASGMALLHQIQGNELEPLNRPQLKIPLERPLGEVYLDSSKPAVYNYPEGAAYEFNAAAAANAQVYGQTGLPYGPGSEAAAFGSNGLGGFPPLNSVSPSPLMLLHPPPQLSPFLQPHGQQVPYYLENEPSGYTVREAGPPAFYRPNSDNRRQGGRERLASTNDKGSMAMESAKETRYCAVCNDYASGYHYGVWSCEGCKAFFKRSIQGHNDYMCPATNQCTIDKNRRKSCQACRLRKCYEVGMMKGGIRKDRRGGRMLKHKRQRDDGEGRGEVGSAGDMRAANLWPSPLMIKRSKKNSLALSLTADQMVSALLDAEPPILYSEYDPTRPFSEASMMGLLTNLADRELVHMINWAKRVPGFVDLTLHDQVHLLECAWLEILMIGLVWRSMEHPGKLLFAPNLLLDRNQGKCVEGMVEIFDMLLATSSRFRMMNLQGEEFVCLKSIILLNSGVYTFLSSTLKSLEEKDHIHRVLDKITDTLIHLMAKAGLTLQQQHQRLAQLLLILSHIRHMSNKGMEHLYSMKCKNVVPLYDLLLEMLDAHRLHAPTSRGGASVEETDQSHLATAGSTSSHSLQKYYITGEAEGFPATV
Outline: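 Fluorescence from CCF4 substrate after 2 h at room temperature gave reporter activity; cells had been exposed to compound and 0.5nM 17-beta-estradiol for 18 h at 37 C. Hill-equation fitting yielded IC50 and maximal response.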

[6] = molecular target: Glucocorticoid receptor (Homo sapiens) (UniProt P04150); assay: qHTS assay for small molecule agonists of glucocorticoid receptor signaling (AID 588532; active = well fitted curve in the direction sought with a large enough effect in the signal ratio, with a control signal flat; the % refers to the signal ratio); details: HeLa MMTV-bla, beta-lactamase ratio, agonist, 18 h; stronger effect = higher value; percent of dexamethasone control, DMSO zero
Sequence of Glucocorticoid receptor (Homo sapiens) (P04150 whole entry, looked up): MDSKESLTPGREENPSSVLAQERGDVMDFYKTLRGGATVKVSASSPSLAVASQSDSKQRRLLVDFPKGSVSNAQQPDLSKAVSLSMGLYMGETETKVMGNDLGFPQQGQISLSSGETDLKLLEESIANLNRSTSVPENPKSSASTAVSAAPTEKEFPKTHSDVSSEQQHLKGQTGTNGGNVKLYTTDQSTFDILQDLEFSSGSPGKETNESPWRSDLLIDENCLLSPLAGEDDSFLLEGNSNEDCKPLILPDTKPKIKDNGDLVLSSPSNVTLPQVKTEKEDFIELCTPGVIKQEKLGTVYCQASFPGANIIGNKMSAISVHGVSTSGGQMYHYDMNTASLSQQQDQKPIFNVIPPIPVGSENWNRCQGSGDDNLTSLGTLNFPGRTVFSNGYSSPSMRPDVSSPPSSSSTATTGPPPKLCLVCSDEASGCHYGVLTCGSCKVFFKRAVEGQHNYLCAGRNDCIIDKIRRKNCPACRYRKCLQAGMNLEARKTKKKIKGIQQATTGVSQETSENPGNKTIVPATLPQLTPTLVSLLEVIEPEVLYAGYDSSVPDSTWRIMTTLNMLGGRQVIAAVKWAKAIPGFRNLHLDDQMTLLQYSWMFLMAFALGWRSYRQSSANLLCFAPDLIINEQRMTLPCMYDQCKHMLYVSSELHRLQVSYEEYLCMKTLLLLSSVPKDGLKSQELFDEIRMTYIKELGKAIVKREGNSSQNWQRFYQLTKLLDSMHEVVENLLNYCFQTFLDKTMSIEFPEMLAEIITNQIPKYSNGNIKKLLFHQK
Outline: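 MMTV-bla HeLa beta-lactamase reporter cells in 1% charcoal/dextran FBS medium, compounds up to 92 uM for 18 h at 37 C, CCF4 readout; normalized to 0.1 uM dexamethasone (100%), EC50 and efficacy from Hill fits.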

[7] = molecular target: Glucocorticoid receptor (Homo sapiens) (UniProt P04150); assay: qHTS assay for small molecule antagonists of glucocorticoid receptor signaling (AID 588533; active = well fitted inhibition curve with a large enough effect in the signal ratio, with a control signal flat, not every such curve was filed as active; the % refers to the signal ratio); details: HeLa MMTV-bla, GRE beta-lactamase ratio, antagonist mode, 18 h; series mostly up to 76.8 µM
Outline: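 Antagonist-mode qHTS: compound titrations added to GRE-bla HeLa cells, then dexamethasone 2 nM final; 18 h, 37 C. CCF4 FRET fluorescence normalized to dexamethasone and DMSO; IC50 from Hill fit.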

[8] = molecular target: Peroxisome proliferator-activated receptor delta (Homo sapiens) (UniProt Q03181); assay: qHTS assay for small molecule agonists of peroxisome proliferator-activated receptor delta signaling (AID 588534); details: HEK293T PPARdelta-UAS-bla, beta-lactamase ratio, 18 h; series mostly up to 76.7 µM
Sequence of Peroxisome proliferator-activated receptor delta (Homo sapiens) (Q03181 whole entry, looked up): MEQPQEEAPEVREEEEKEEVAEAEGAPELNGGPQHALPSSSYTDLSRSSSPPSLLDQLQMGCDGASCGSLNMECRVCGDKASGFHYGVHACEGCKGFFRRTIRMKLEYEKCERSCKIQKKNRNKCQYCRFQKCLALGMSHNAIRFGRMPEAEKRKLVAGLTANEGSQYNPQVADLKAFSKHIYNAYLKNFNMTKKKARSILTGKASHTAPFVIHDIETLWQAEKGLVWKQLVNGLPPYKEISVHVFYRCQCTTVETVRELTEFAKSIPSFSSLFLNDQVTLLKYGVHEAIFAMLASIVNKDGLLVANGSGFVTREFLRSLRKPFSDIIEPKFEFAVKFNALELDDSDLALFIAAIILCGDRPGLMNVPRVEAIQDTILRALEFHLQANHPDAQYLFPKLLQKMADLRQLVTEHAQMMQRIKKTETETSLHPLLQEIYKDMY
Outline: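 Reporter cells were plated and held 5 hrs at 37 C before compounds were added. After 18 hrs at 37 C, CCF4 dye was loaded for 2 hrs at RT and fluorescence measured.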

[9] = qHTS assay for small molecule antagonists of peroxisome proliferator-activated receptor delta signaling (AID 588535; active = well fitted inhibition curve with a large enough effect in the signal ratio, with a control signal flat, not every such curve was filed as active; the % refers to the signal ratio;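 for max response: cells co-treated with a PPAR-delta agonist as stimulator during compound exposure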); details: HEK293T PPARd-UAS-bla, beta-lactamase FRET ratio, 18 h; 460 nm channel
Outline: (§1)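 Cells were seeded at 4000 per well in assay medium containing 2% charcoal/dextran FBS and held 5 hrs at 37 C. Compounds were then added for 18 hrs. CCF4 substrate was applied for 2 hrs at room temperature before fluorescence reading.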

[10] = molecular target: Peroxisome proliferator-activated receptor gamma (Homo sapiens) (UniProt P37231); assay: qHTS assay for small molecule agonists of peroxisome proliferator-activated receptor gamma signaling (AID 588536; active = well fitted curve in the direction sought with a large enough effect in the signal ratio, with a control signal flat, not every such curve was filed as active; the % refers to the signal ratio); details: HEK293 PPARg-UAS-bla, beta-lactamase ratio, 16 h, percent of rosiglitazone response, DMSO as zero; series mostly up to 76.7 µM
Sequence of Peroxisome proliferator-activated receptor gamma (Homo sapiens) (P37231 whole entry, looked up): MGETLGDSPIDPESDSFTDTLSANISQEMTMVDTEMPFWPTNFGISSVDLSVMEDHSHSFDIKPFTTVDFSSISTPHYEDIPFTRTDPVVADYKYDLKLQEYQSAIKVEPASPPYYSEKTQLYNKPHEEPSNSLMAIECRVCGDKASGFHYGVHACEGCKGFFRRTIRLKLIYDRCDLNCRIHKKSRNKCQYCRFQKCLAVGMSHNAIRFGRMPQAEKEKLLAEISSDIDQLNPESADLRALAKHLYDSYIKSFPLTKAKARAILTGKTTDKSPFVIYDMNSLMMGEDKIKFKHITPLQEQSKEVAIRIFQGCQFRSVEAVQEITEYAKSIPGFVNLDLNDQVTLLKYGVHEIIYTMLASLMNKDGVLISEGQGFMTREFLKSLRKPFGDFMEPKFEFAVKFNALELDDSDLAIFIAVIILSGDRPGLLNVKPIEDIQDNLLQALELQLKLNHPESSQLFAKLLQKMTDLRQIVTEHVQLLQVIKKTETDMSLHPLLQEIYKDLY
Outline: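 Ratiometric blue/green fluorescence (405 nm excitation; 460 and 530 nm emission) from CCF4-loaded HEK293 reporter cells serves as signal. Exposure to test compounds lasts 16 h at 37 C in medium containing 1% charcoal/dextran-treated serum.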

[11] = molecular target: Peroxisome proliferator-activated receptor gamma (Homo sapiens) (UniProt P37231); assay: qHTS assay for small molecule antagonists of peroxisome proliferator-activated receptor gamma signaling (AID 588537; active = well fitted inhibition curve with a large enough effect in the signal ratio, with a control signal flat, not every such curve was filed as active; the % refers to the signal ratio;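 note: reporter cells co-stimulated with 50 nM rosiglitazone agonist during compound treatment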); details: HEK293 PPARg-UAS-bla, beta-lactamase ratio, antagonist mode; series mostly up to 76.8 µM
Outline: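 Step one: plate 3000 HEK293 UAS-bla cells per well in medium with 1% stripped serum and hold 6-6.5 h at 37 C. Step two: add compound and 50 nM agonist for 16 h. Step three: CCF4 loading, fluorescence read.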

[12] = molecular target: Thyroid hormone receptor beta (Homo sapiens) (UniProt P10828); assay: qHTS assay for small molecule agonists of thyroid hormone receptor beta signaling (AID 588545); details: TR-UAS-bla GripTite HEK 293, beta-lactamase ratio, agonist mode, 18 h; series mostly up to 76.7 µM
Sequence of Thyroid hormone receptor beta (Homo sapiens) (P10828 whole entry, looked up): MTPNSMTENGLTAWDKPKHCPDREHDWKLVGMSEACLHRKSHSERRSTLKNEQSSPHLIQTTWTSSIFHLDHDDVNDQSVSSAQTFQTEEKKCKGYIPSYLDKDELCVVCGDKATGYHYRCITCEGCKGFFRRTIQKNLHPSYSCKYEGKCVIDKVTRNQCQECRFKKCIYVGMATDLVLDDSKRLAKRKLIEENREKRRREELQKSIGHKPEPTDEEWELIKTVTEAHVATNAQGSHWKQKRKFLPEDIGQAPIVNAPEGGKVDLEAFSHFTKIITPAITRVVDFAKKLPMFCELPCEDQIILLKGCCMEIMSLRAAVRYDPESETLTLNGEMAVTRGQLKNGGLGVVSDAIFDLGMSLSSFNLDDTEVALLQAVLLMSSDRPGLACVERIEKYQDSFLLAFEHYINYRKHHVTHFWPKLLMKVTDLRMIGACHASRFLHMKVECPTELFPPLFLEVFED
Outline: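 Cells (2500/well) were seeded, incubated 4 hrs at 37 C, dosed with a compound series, incubated 18 hrs, loaded with CCF4 dye for 2 hrs at RT, then read for fluorescence. Data were scaled between DMSO (0%) and 10 nM T3 (100%).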

[13] = qHTS assay for small molecule agonists of the antioxidant response element (ARE) signaling pathway (AID 651741; active = well fitted activation curve with a large enough effect in the signal ratio; the % refers to the signal ratio; note: potency is the fitted concentration of half-maximal effect); details: HepG2 ARE-bla reporter, beta-lactamase FRET ratio, 16 h; series mostly up to 96 µM
Outline: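 HepG2 ARE-bla cells plated at 2,000 cells/well and incubated 5 h at 37 C/5% CO2 received 23 nL compound in DMSO. After 16 h at 37 C, LiveBLAzer B/G FRET substrate was applied for 2 h at room temperature and fluorescence read.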

[14] = qHTS assay for small molecule disruptors of the mitochondrial membrane potential - 1 hr assay (AID 651754); details: series mostly up to 92.2 µM; note: nearly all actives have a fitted effect of over 35% in size; note: potency is the fitted concentration of half-maximal effect
Outline: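 Steps: seed HepG2 cells and let attach overnight; pin-transfer compound or vehicle; incubate 1 hr at 37C; add Mito-MPS dye for 30 min; read two-channel fluorescence for monomer and aggregate forms.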

[15] = molecular target: Peroxisome proliferator-activated receptor delta (Homo sapiens) (UniProt Q03181); assay: qHTS assay for small molecule antagonists of peroxisome proliferator-activated receptor delta signaling (AID 588535); details: HEK293T PPARd-UAS-bla, beta-lactamase FRET ratio, 18 h; series mostly up to 76.7 µM;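 for max response: cells co-treated with a PPAR-delta agonist as stimulator during compound exposure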
Outline: as §1

[16] = molecular target: Vitamin D3 receptor (Homo sapiens) (UniProt P11473); assay: qHTS assay for small molecule antagonists of vitamin D receptor signaling (AID 588541); details: HEK293T VDR-UAS-bla, beta-lactamase ratio, antagonist mode; series mostly up to 76.7 µM;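 note: receptor activated by calcitriol during compound treatment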
Sequence of Vitamin D3 receptor (Homo sapiens) (P11473 whole entry, looked up): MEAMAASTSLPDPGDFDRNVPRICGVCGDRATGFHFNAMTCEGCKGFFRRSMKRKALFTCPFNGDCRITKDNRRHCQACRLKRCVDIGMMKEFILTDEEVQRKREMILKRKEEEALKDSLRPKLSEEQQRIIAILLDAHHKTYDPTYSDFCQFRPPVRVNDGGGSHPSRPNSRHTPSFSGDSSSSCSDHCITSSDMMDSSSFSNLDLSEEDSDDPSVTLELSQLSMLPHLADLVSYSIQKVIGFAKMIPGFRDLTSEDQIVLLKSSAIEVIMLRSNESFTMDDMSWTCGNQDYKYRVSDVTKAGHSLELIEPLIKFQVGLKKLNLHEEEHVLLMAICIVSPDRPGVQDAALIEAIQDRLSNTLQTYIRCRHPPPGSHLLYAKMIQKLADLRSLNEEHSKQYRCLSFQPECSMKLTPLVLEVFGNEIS
Outline: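 VDR-UAS-bla HEK293T cells in 2% charcoal-stripped FBS were stimulated with 1-alpha,25-dihydroxyvitamin D3 (3 nM final) plus compound for 16 h at 37 C. The beta-lactamase CCF4 readout was normalized to 50 nM agonist and DMSO, and Hill fits gave IC50.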

[17] = molecular target: Thyroid hormone receptor beta (Homo sapiens) (UniProt P10828); assay: qHTS assay for small molecule antagonists of thyroid hormone receptor beta signaling (AID 588547; active = well fitted inhibition curve with a large enough effect in the signal ratio, with a control signal flat, not every such curve was filed as active; the % refers to the signal ratio;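 note: cells stimulated with 0.4 nM T3 agonist during compound exposure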); details: TR-UAS-bla HEK293, beta-lactamase ratio, antagonist mode, 18 h
Outline: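 TR-UAS-bla GripTite HEK293 cells in 2% charcoal/dextran FBS medium; compounds 0.59 nM to 92 uM with T3 at 0.4nM final, 18 h at 37 C. Beta-lactamase read by CCF4 fluorescence (460/530 nm); Hill fits gave IC50 and efficacy.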

[18] = qHTS assay for small molecule activators of the p53 signaling pathway (AID 651743; active = well fitted activation curve with a large enough effect in the signal ratio, not every such curve was filed as active; the % refers to the signal ratio); details: HCT-116 p53RE-bla, beta-lactamase FRET ratio, 16 h; activation: stronger effect = higher value
Outline: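 HCT-116 p53RE-bla, 4,000 cells/well; 5 h settle; cpd/DMSO 16 h, 37 C; LiveBLAzer B/G 2 h RT; fluorescence intensity.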

[19] = molecular target: Bile acid receptor (Homo sapiens) (UniProt Q96RI1); assay: qHTS assay for small molecule agonists of farnesoid X receptor signaling (AID 588527); details: HEK293T FXR-UAS-bla, beta-lactamase ratio, 16 h; stronger effect = higher value
Sequence of Bile acid receptor (Homo sapiens) (Q96RI1 whole entry, looked up): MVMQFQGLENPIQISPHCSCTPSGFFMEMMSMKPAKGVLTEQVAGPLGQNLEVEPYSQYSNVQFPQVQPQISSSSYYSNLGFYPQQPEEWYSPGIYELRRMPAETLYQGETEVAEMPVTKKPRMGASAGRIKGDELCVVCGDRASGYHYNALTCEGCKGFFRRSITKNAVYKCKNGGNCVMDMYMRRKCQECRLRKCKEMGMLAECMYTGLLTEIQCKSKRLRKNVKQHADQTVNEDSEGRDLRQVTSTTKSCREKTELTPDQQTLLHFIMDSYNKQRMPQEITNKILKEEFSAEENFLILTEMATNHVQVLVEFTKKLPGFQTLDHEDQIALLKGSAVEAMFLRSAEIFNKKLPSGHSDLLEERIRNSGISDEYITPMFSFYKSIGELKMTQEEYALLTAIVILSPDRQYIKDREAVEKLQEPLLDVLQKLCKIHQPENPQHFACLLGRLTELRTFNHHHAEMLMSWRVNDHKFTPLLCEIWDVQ
Outline: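 Agonist-mode beta-lactamase reporter in GeneBLAzer FXR-UAS-bla HEK293T cells, titration up to 92 uM, 16 h exposure at 37 C, CCF4 fluorescence. Response scaled to DMSO (0%) and 100 uM chenodeoxycholic acid (100%), then Hill-fitted for EC50 and efficacy.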

| Structure (SMILES) | Potency [1] | Potency [2] | Potency [3] | outcome [4] | Potency [5] | activation [6] | outcome [7] | outcome [8] | max response [9] [%] | outcome [10] | Potency [11] | Potency [12] | Potency [13] | Potency [14] | outcome [15] | outcome [16] | activity change % (negative = inhibition) [17] | activation [18] | activation [19] |
| --- | --- | --- | --- | --- | --- | --- | --- | --- | --- | --- | --- | --- | --- | --- | --- | --- | --- | --- | --- |
| O=[N+]([O-])c1cc(Cl)c(Cl)cc1Cl | > 92 µM (inactive) | > 92 µM (inactive) | inactive | inactive | inactive | -2.16% (inactive) | inactive | inactive | 5.75 | inactive | inactive | inactive | 26.6 µM (active) | inactive | – | – | – | – | – |
| Cl/C=C/CCl | > 92 µM (inactive) | > 92 µM (inactive) | inactive | inactive | – | 1.37% (inactive) | inactive | inactive | 5.14 | inactive | inactive | – | inactive | inactive | inactive | inactive | -4.73% (inactive) | -2.05% (inactive) | – |
| Brc1cccc(-c2ccccc2)c1 | > 92 µM (inactive) | > 92 µM (inactive) | inactive | – | inactive | -4.94% (inactive) | – | – | – | – | – | inactive | – | inactive | – | inactive | – | – | -2.22% (inactive) |
| C=CCOCC1CO1 (stereo unspecified) | – | > 92 µM (inactive) | inactive | inactive | inactive | 4.14% (inactive) | – | – | – | – | – | inactive | inactive | – | – | – | 1.27% (inactive) | – | -2.32% (inactive) |
| ClCCBr | > 92 µM (inactive) | > 92 µM (inactive) | inactive | inactive | inactive | – | – | – | -34.3 | inactive | inactive | inactive | inactive | inactive | inactive | – | – | – | – |
| COc1ccccc1N | > 92 µM (inactive) | > 92 µM (inactive) | inactive | inactive | – | – | – | – | – | inactive | inactive | inactive | – | inactive | – | – | – | – | – |
| Oc1cc(Cl)cc(Cl)c1 | > 92 µM (inactive) | > 92 µM (inactive) | – | inactive | inactive | 6.41% (inactive) | – | inactive | – | inactive | inactive | inactive | – | 42.2 µM (active) | – | inactive | 11.4% (inactive) | 1.86% (inactive) | – |
